Source: PubChem BioAssay (National Center for Advancing Translational Sciences (NCATS))
Rows were chosen to be rich in hits. Some 7.3% of all compounds tested hit in one or more screens of this group.
HCV inh = HCV inhibition; Huh7.5.1 HCVcc-Cre infection, luciferase reporter, 44 h; hit rate 3.4% among 340,000; Potency, µM (highest dose often 41.8 µM), without a hit: top-dose activity change, negative = inhibition, hits mostly inhibitors; active = well fitted inhibition curve with a large enough effect; inconclusive = small, poorly fitted or top-dose-only effect, or another doubt; inactive = no such curve, though single readings can be large or run the other way; note: potency is the fitted concentration of half-maximal effect
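HCVcc-Cre virus at an moi near 0.5 was added right after compound to cells cultured 4 h from seeding (1,000 cells/well). Luciferase activity was determined 44 h later, 15 min after substrate addition at RT.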
HCMV antiviral = blocks human cytomegalovirus replication; HFF cells, HCMV-luciferase reporter, 72 h; active compounds read low; activity change, negative = inhibition, % at 57.5 µM; hit rate 4.5% among 410,000; in the data active = activity change below about -60%; inconclusive = no clear call, values can overlap the other calls; inactive = above about -39%
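Compounds were evaluated in HFFs infected with an HCMV luciferase reporter virus (MOI 1 PFU/cell). Luciferase in lysates collected 72 h post infection served as the replication measure.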
Vaccinia Venus = vaccinia inhibition (Venus reporter); Vaccinia virus Venus reporter expression, fluorescence; Potency, µM (titrated, usually from 36.5 µM), without a hit: at the highest dose activity change, negative = inhibition, usual class: inhibitors; hit rate 0.46% among 330,000; calls by dose curve; tested in A549 cells; note: potency is the fitted concentration of half-maximal effect; nearly all actives have a fitted effect of over 30% in size
FMDV inh = blocks foot and mouth disease virus; Potency, µM (doses to about 57.9 µM), without a hit: at the highest dose activity change, negative = inhibition, most hits filed as inhibitors; hit rate 1.2% among 410,000; FMDV antiviral cell-based qHTS; calls by dose curve; tested in HEK293T cells; note: read-out not given here; potency is the fitted concentration of half-maximal effect; nearly all actives have a fitted effect of over 45% in size
VACV mCherry inh = inhibitors of vaccinia virus infection (mCherry reporter signal); Vaccinia virus mCherry reporter infection, fluorescence; Potency, µM (doses to about 36.5 µM), for inactives: at the highest dose activity change, negative = inhibition, actives largely listed as inhibitors; hit rate 0.63% among 310,000; calls by dose curve; tested in A549 cells; note: potency is the fitted concentration of half-maximal effect; nearly all actives have a fitted effect of over 35% in size
Numbers without * were called inactive; i = inactive; ? = inconclusive; · = no result shown; [ ] = dose if it differs, or a comment. % is set by controls: 0 for no effect and ±100 for the full control effect.

SMILES	HCV inh	HCMV antiviral	Vaccinia Venus	FMDV inh	VACV mCherry inh
O=C1C2CC=CCC2C(=O)N1Cc1ccccc1Cl (stereo not drawn)	9%	-40	-9%	-18%	i
CCN(CC(=O)Nc1ccc(NC(C)=O)cc1)C(=O)Cc1ccc(Cl)c(Cl)c1	?	-64*	-1%	?	-6%
c1ccc2c(Nc3nc(-c4ccncc4)nc4ccccc34)cccc2c1	?	85	-28%	0%	-19%
Cc1nc(NCc2ccc3nsnc3c2)sc1-c1ccn(C)n1	·	·	-17%	16%	-21%
COC(=O)CSc1nnnn1-c1ccccc1	8%	-4	20%	-7%	·
Nc1ccccc1SCc1ccccc1Cl	6%	-66*	-12%	36%	-20%
CCN1CCN(Cc2ccc(NC(=O)c3ccc(C)c(NC(=O)c4csc(-c5ccncc5)n4)c3)cc2C(F)(F)F)CC1	?	?	?	-18%	-8%
COc1ccc(OC)c(CCNC(=O)Cn2ccc3cc(S(=O)(=O)N4CCCCC4)ccc32)c1	·	-27	-23%	?	-21%
Cc1ccc(C)c(NC(=O)c2cc(S(=O)(=O)N3CCCc4ccccc43)ccc2F)c1	·	-62*	-12%	-27%	-15%
COc1ccc(-n2c(=O)c3c4c(sc3n(Cc3ccc(C(C)(C)C)cc3)c2=O)CCC4)c(OC)c1	·	?	-11%	-13%	-14%
COc1ccc(-n2c(=O)c3c(c4cc(OC)ccc4n3C)n(C)c2=O)cc1	·	5	-1%	-1%	-6%
Cc1ccc(N(CC(=O)NC2CCCCC2)C(=O)CNC(=O)c2ccco2)cc1C	12%	5	-5%	13%	-15%
OCCN1CCN(CC(O)COc2ccc(C34CC5CC(CC(C5)C3)C4)cc2)CC1 (stereo not drawn)	13µM*	-96*	?	-17%	-26%
Cc1ccc(-c2nnc(-c3ccccc3)c(N3CCOCC3)n2)cc1	11µM*	-3	·	?	·
COc1cc(OC)cc(C(=O)OCC(=O)Nc2cccc(S(=O)(=O)NC3=NCCCCC3)c2)c1	?	-18	-17%	22µM*	-7%
COc1ccc(NS(=O)(=O)c2cc(C(=O)NNC(=O)c3ccncc3)ccc2OC)c(OC)c1	0%	-6	-2%	8%	i
COC(=O)c1cc(OC)c(OC)cc1NC(=O)c1ccco1	6.3µM*	-10	-18%	?	·
C=CCSc1nnc(NC(=O)c2nc(SCC)ncc2Cl)s1	18%	-28	·	9%	·
COc1ccc(OC)c(CN2CCN(C(=O)[C@@H](NC(=O)c3cccc(C)c3)C(C)C)CC2)c1	?	-10	-16%	-30%	-22%
Cc1ccc(-n2c(SCC(=O)NC3CCS(=O)(=O)C3)nc3ccccc3c2=O)cc1C (stereo not drawn)	4%	-15	-14%	-5%	-9%
O=C(Nc1ccc(Cl)cn1)c1ccc(Oc2ccccc2)cc1	?	39	-25%	?	i
O=C1C(Nc2ccccc2)=CC(=O)c2ncccc21	·	·	-23%[60.7 µM]	?	-7%[60.7 µM]
O=c1c(-c2nc3ccccc3s2)cccn1Cc1ccc(Cl)c(Cl)c1	?	-63*	·	23%	·
CC1=C(C(=O)OCCCCCl)C(c2cc3c(cc2Br)OCO3)NC(=O)N1 (stereo not drawn)	-11%	-1	-13%	-25%	i
Cc1ccc2c(c1)c(=O)c1ccccc1n2CCCC(=O)Nc1ccc(C)c(F)c1	·	-74*	?	0%	?
SMILES	HCV inh	HCMV antiviral	Vaccinia Venus	FMDV inh	VACV mCherry inh
Cc1cc(NC(=O)CCN2C(=O)C3C4CCC(C4)C3C2=O)c(C)cc1Br (stereo not drawn)	?	-107*	·	?	·
CN(/N=C/c1ccc([N+](=O)[O-])o1)c1ccccc1	-6%	-78*	0%	0%	-16%
Oc1ccccc1C=NNC(=S)Nc1ccc(F)cc1	?	-83*	?	34%	5.6µM*
COc1cc(/C=C/c2nc3ccccc3c(=O)n2-c2ccccc2O)ccc1O	?	-83*	20%	-24%	?
CCOC(=O)c1cnc(SCc2nc(N)nc(Nc3ccc(C)cc3)n2)nc1N	-11%	-88*	?	?	?
Cc1cccn2cc(COc3ccc(-c4ccccc4)cc3)nc12	?	-90*	-11%	5%	?
CC(=O)c1cccc(NC(=O)c2c(F)c(F)c(F)c(F)c2F)c1	?	-12	10µM*	0%	·
CN(Cc1ccc(Br)s1)C(=O)CNC(=O)c1ccc2c(c1)OCO2	8%	?	-13%	15%	-3%
CN(Cc1cccc2cnccc12)C(=O)c1cc(COc2ccc(F)cc2Cl)on1	10µM*	0	1%	-21%	-12%
O=C(NC1CCCCCC1)C1c2ccccc2C(=O)N1Cc1ccccc1Cl (stereo not drawn)	·	-6	-6%	-11%	-1%
Cc1ccc(/C(C#N)=C\c2cn(C)c3ccccc23)cc1	6.3µM*	·	·	·	·
